Among all 58,000 […] or so, about 3,400 (5.9%) were called active. No stated cut-off is given here; in the data, active = GI50 up to about 1.1 µM and inactive = higher. Not all results are given here. Results with a measured potency or affinity are listed apart.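 96-well plates; 48 h exposure; 5 concentrations. Endpoints by linear interpolation between flanking doses. Not reached: highest tested concentration assigned. GI50 = concentration required for 50% inhibition of growth.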
system: A549; experiment: NCI tumour cell line growth inhibition, 48 h

Substance | GI50
[Bis(aminomethyl)ethylmethylsilane]tetrachloroplatinum(IV), CHEMBL2146192 | 2.57 µM
[Bis(aminomethyl)tetramethylenesilane]dichloropaltinum(II), CHEMBL2146205 | 27 µM
mu-(1,7-nanodiamine-N,N')bis-(cis-aminedichloroplatimum (II)), CHEMBL2146215 | 38.7 µM
[Bis(aminomethyl)dimethylsilane]tetrachloroplatinum(IV), CHEMBL2146190 | 4.91 µM
[Bis(aminomethyl)diethylsilane]tetrachloroplatinum(IV), CHEMBL2146203 | 6.84 µM
CISPLATIN, CHEMBL11359 | 3.08 µM
[Bis(aminomethyl)dimethylsilane]dichloroplatinum (II), CHEMBL2146201 | 17.4 µM
cis-Bis[[(trimethylsilyl)methyl]amino]tetrachloroplatinum(IV), CHEMBL2146191 | 15.6 µM
[Bis(aminomethyl)tetramethylenesilane]tetrachloropaltinum(IV), CHEMBL2146189 | 8.34 µM
[Bis(aminomethyl)pentamethylenesilane]dichloropaltinum(II), CHEMBL2146202 | 2.08 µM
[Bis(aminomethyl)pentamethylenesilane]tetrachloropaltinum(IV), CHEMBL2146204 | 2.02 µM
